# Source: PubChem BioAssay
# Tg IFNy HTS: T. gondii growth inhibition with IFN-gamma, primary screen, cell-based | Toxoplasma gondii growth in IFN-gamma-treated host cells; stronger effect = lower value | activity change, negative = inhibition, % (test concentration not listed) | hit rate 3.8% among 69,000; in the data active = activity change below about -70%, passing the limit was not always enough;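 note: host cells are HeLa cells infected with Toxoplasma gondii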
# Numbers without * were called inactive; i = inactive; ! = not confirmed by another sample. The entries come from a sample that favours hits as a whole.
SMILES,Tg IFNy HTS
Fc1ccc(CSc2nc(Nc3ccc(F)cc3)c3ccccc3n2)cc1,-40
CC1(C)Cc2c(sc3ncnc(N)c23)CO1,7
O=C(Nc1cnccn1)[C@H]1C[C@H]2CCN(Cc3ccco3)C[C@H]2O1,5
COc1ccc(-c2cccc3c(C(N)=O)cccc23)cn1,14
c1ccc(CSc2nnc3c(n2)[nH]c2ccccc23)cc1,-68
COc1cccc(C#Cc2ccc3c(c2)O[C@@H](CN(C)C(=O)CN2CCOCC2)[C@@H](C)CN([C@H](C)CO)S3(=O)=O)c1,-42
CC(=O)N1CCc2[nH]nc(C(=O)N3CC=CC3)c2C1,34
Clc1ccc(CO/N=C(\Cn2ccnc2)c2ccc(Cl)cc2Cl)c(Cl)c1,-83*!
Cc1noc(C)c1C(=O)Nc1cccc(C(=O)NC2CCCCC2)c1C,133
COc1cccc(-c2nc(Cn3nnc(C(=O)Nc4ccccc4)c3C)c(C)o2)c1OC,-50
Cc1nn(CC(=O)NC2CCCCCC2)c(=O)c2nc(-c3ccccc3)sc12,23
Cc1nnc(SCCC(=O)N2CCC2c2ccc(F)cc2)s1 (stereo unspecified),-1
COc1cccc(F)c1-c1ccc(C(=O)NC(C)(C)C)o1,24
CSc1cccc(NC(=O)c2nc(Nc3ccccc3)c3ccccc3n2)c1,-5
Cn1c(=O)n(C)c2cc(CN3Cc4ccccc4OC4(CCC(CO)CC4)C3)ccc21 (stereo unspecified),6
Cc1ccc(-c2cc(-c3ccccc3)cc(C)c2C(=O)c2ccccc2)cc1,119
C=C1SC(=Nc2cccc(OC)c2)N(C(=O)C(c2ccccc2)C2CCCC2)C1(C)C (stereo unspecified),-90*
O=C(Nc1ccc(F)c(Cl)c1)c1c(O)c2cccnc2n(-c2ccc(F)cc2)c1=O,84
COc1cccc(-c2ccc(C3[C@@H]4CN(C(=O)Nc5ccccc5F)C[C@H]3N4)cc2)c1 (stereo partly specified),-74*!
COc1ccc(-c2nc3c(s2)CN(S(=O)(=O)c2ccc(F)cc2F)CC3)cc1,-95*
Clc1cccc(-c2nnc(-c3nc(NCc4ccco4)c4ccccc4n3)o2)c1,-69
CCN1CCN(Cc2ccc(O)c(C)c2)C(C)C1=O (stereo unspecified),-3
CC(=O)Nc1ccc(Cl)c(C(=O)N(C)CCCN2CCCCCC2)c1,-2
COc1ccc(CNC(=S)NN)cc1,7
CCOC(=O)c1cnc2ccc(C(=O)OC)cc2c1Nc1ccc2c(c1)OCCO2,-72*!
SMILES,Tg IFNy HTS
COc1cc(C(=O)Nc2ccccc2-c2nc3ccccc3s2)cc(OC)c1OC,-90*
O=C(CN1C(=O)CCc2cc(Br)ccc21)Nc1ccccc1,9
O=c1cc2nn[nH]n2nc1-c1ccccc1,124
CCCn1ncc(C(=O)Nc2ccccc2CN2CCCCC2)c1C,-52
Cc1ccc(N2CCc3ncnc(N(C)C)c3CC2)nn1,3
O=C(O)c1nccnc1C(=O)NCc1csc2ccc(Cl)cc12,13
O=C1C2CCCCC2C(=O)N1c1ccc(OS(=O)(=O)c2ccccc2)cc1 (stereo unspecified),-26
CCOC(=O)c1cnc2ccccc2c1NCCO,13
COc1ccc(CCCC(=O)N2CCCC2c2[nH]ncc2-c2ccncc2)cc1C (stereo unspecified),-21
O=C(C[C@H]1COC[C@@H]2CN(Cc3ccco3)C[C@@H]12)NCC1CC1,-7
CCCC(=O)N1CCc2c([nH]c3ccccc23)C1c1ccc(OC)cc1 (stereo unspecified),i
O=C1NCc2c1c1c3ccccc3[nH]c1c1[nH]c3ccccc3c21,1
COC(=O)c1sc(SC)c(S(=O)(=O)c2ccc(Cl)cc2)c1C,-6
CCN1c2cc(C)ccc2-n2cccc2C12CCN(C(=O)c1ccccc1OC)CC2,-62
C=CCO[C@H]1CCN(C(=O)c2ccc[nH]2)[C@H]1Cc1cnn(C)c1,5
COC(=O)CSc1nnc(-c2ccccn2)o1,16
O=C(COc1ccc(F)cc1)NCCc1csc(-c2ccc(Cl)cc2)n1,-40
CN(CC(=O)N1CCN2C(=O)CN(C)C(=O)C2C1)Cc1ccc(F)cc1 (stereo unspecified),5
CCCN1C(=O)C2(NCCc3c2[nH]c2ccc(OC)cc32)c2cc(Br)ccc21 (stereo unspecified),53
Cc1cn(-c2cc(NC(=O)c3ccc(C)c(Nc4nccc(-c5cccnc5)n4)c3)cc(C(F)(F)F)c2)cn1,-77*!
c1ccc(-c2cc3ncnc(NCc4ccc5c(c4)OCO5)c3s2)cc1,-105*
CC(Cc1cccs1)NC(=O)c1ccc(CSc2ncccn2)o1 (stereo unspecified),20
COC(=O)CSC(=O)NC(=O)c1ccccc1Oc1ccc(Cl)cc1Cl,-92*
OCC1(CCc2ccccc2)CCN(c2ccc3ccccc3n2)CC1,-77*
S=C(NCCc1csc2ccccc12)Nc1ccc(Cl)cc1,52
SMILES,Tg IFNy HTS
Cc1ccc(S(=O)(=O)NCCC(c2ccccc2)c2ccco2)cc1 (stereo unspecified),1
Cc1ccc(C(=O)NCCc2sc(-c3ccc(F)cc3)nc2C)cc1,-58
CCn1c(C2CCN(Cc3cnn4c(C)cc(C)nc34)CC2)nn(C)c1=O,6
COc1ccc(CN2COc3ccc(Cl)cc3C2)cc1,-89*
O=C(c1cncc(-c2ccn[nH]2)n1)N1CCCCC1,0
O=C(COc1ccc2c(c1)OCO2)N1CCN(C(=O)c2ccco2)CC1,16
CCSc1nc(CC(=O)NCCc2c[nH]c3ccccc23)cs1,27
Cc1nccc(-c2ccccc2)c1C(=O)N1CCC2(CN(C)C(=O)O2)C1 (stereo unspecified),28
COc1cccc(CCN2C[C@]34CN(c5ncc(F)cn5)C[C@@H](C[C@H]3S2(=O)=O)O4)c1,1
CCOc1ccc(-c2nc(Cn3ccn4nc(-c5ccccc5)cc4c3=O)c(C)o2)cc1,5
CC(C)C1=NOC(C(=O)NCc2n[nH]c3c2CCCCC3)C1 (stereo unspecified),0
Cn1c(=O)c2c(nc(N3CCN=C3SCC(N)=O)n2Cc2ccccc2)n(C)c1=O,-11
C[C@H]1[C@H](C)CC[C@]2(C(=O)O)CC[C@]3(C)C(=CC[C@@H]4[C@@]5(C)C[C@@H](O)[C@H](O)[C@@](C)(CO)[C@@H]5CC[C@]43C)[C@H]12,-74*!
C[C@@H]1CC=CC[C@@H](c2cccc(Cl)c2)NC(=O)[C@@H](Cc2ccccc2)N(C)C(=O)c2ccccc2O1 (mixture of isomers),-63
COc1ccc(C2c3[nH]c4ccccc4c3CCN2C(=O)c2ccc3c(c2)OCO3)cc1 (stereo unspecified),-81*
COc1cccc(CC2CN(C(=O)c3ccc(-c4ccn[nH]4)cc3)CCO2)c1 (stereo unspecified),-2
Nc1cc(-c2ccc(Cl)cc2)nc(N)n1,100
Cc1nnc(NC(=O)CCSCc2ccc(Cl)c(Cl)c2)s1,-44
O=C(c1ccco1)N1CCCN(Cc2ccc3cccc(O)c3n2)CC1,7
COc1ccccc1N1CCN(C(=O)c2cc(C(C)(C)C)oc2C)CC1,-108*
Cc1cc(C)c(NC(=O)CCC(=O)NCC(C)n2cncn2)c(C)c1 (stereo unspecified),-26
Cc1nc(C(Cc2ccsc2)NC(=O)c2c(-c3cccnc3)noc2C)sc1C (stereo unspecified),8
CCOc1ccc(NC(=O)Nc2ccc(-c3nc(-c4cccc(Br)c4)co3)cc2)cc1,1
C=C(C)CN1CCN(C(=O)CC(C)n2cccn2)CC1 (stereo unspecified),-2
O=C(CN1C(=O)CCc2cc(S(=O)(=O)N3CCCC3)ccc21)NC1CCCCC1,-5
O=S(=O)(c1ccc(CN2CCCC(O)(CO)C2)cc1)N1CCOCC1 (stereo unspecified),0
Cc1cccn2c(CNC(=O)CC3NC(=O)c4ccccc43)cnc12 (stereo unspecified),11
Cc1nc(CC(=O)N2CCC(c3ccccc3C(=O)O)C2)cs1 (stereo unspecified),31
CO[C@H]1CN(C(=O)c2cccc(-n3nnnc3C)c2)CC[C@H]1N,-4
